Data taken from the supplement of paper PMC10849652.
About 7,900 targets were measured; listed, in parts, are those with a hit and a random draw of the rest. About 0.6% of all pairs of compound and target were hits.

How the values were obtained:
Assay in all cases: log2 fold change, soluble protein after heating vs DMSO (PISA); higher = thermal stabilisation; K562 cells, 10 uM, 30 min; active = over 0.2 and 3.5 SD of the protein, either way, in both replicates (recomputed)
saracatinib = compound: CN1CCN(CCOc2cc(OC3CCOCC3)c3c(Nc4c(Cl)ccc5c4OCO5)ncnc3c2)CC1 [saracatinib]
Summary of the method: (§1)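 K562 cells at 2×10^6 cells/mL were treated with 10 μM compound for 30 min. Aliquots were heated for 3 min across 48°C-58°C, pooled, and extracted in PBS with 0.5% NP-40 at 4°C; soluble protein was the supernatant after 21,000xg for 90 min. Soluble protein was quantified by TMTpro 16plex LC-MS/MS with channel sums equalised, and reported as log2 fold change in thermal stability against DMSO controls, with values from duplicates.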

sotrastaurin = compound: CN1CCN(c2nc(C3=C(c4c[nH]c5ccccc45)C(=O)NC3=O)c3ccccc3n2)CC1 [sotrastaurin]
Summary of the method: as §1

Tubastatin A = compound: CN1CCc2c(c3ccccc3n2Cc2ccc(C(=O)NO)cc2)C1 [Tubastatin A]
Summary of the method: as §1

[1] = compound: CNC(=O)C1=CC=CC=C1NC2=NC(=NC=C2Cl)NC3=C(C=C(C=C3)N4CCOCC4)OC
Summary of the method: as §1

rucaparib = compound: CNCc1ccc(-c2[nH]c3cc(F)cc4c3c2CCNC4=O)cc1 [rucaparib]
Summary of the method: as §1

[2] = compound: CNc1nc(-c2ccc3c(N)n[nH]c3c2)cc(N2C[C@@H](C(=O)NC3CCCCC3)CC[C@H]2C)n1
Summary of the method: as §1

encorafenib = compound: COC(=O)N[C@@H](C)CNc1nccc(-c2cn(C(C)C)nc2-c2cc(Cl)cc(NS(C)(=O)=O)c2F)n1 [encorafenib]
Summary of the method: as §1

[3] = compound: COC1=CC=C(C=C1)CN2C=CC3=C2C=C(C=C3)C(=O)NO
Summary of the method: as §1

filanesib = compound: CON(C)C(=O)N1N=C(c2cc(F)ccc2F)S[C@@]1(CCCN)c1ccccc1 [filanesib]
Summary of the method: as §1

idasanutlin = compound: COc1cc(C(=O)O)ccc1NC(=O)[C@@H]1N[C@@H](CC(C)(C)C)[C@](C#N)(c2ccc(Cl)cc2F)[C@H]1c1cccc(Cl)c1F [idasanutlin]
Summary of the method: as §1

alisertib = compound: COc1cc(Nc2ncc3c(n2)-c2ccc(Cl)cc2C(c2c(F)cccc2OC)=NC3)ccc1C(=O)O [alisertib]
Summary of the method: as §1

[4] = compound: COc1cc2nc(-c3cc(F)ccc3O)nc(N[C@@H]3CNC[C@H]3C(C)(C)O)c2cc1OC
Summary of the method: as §1

gefitinib = compound: COc1cc2ncnc(Nc3ccc(F)c(Cl)c3)c2cc1OCCCN1CCOCC1 [gefitinib]
Summary of the method: as §1

[5] = compound: COc1cccc2cc(-c3nc([C@H]4CC[C@H](C(=O)O)CC4)n4ncnc(N)c34)[nH]c12
Summary of the method: as §1

lapatinib = compound: CS(=O)(=O)CCNCc1ccc(-c2ccc3ncnc(Nc4ccc(OCc5cccc(F)c5)c(Cl)c4)c3c2)o1 [lapatinib]
Summary of the method: as §1

pictilisib = compound: CS(=O)(=O)N1CCN(Cc2cc3nc(-c4cccc5[nH]ncc45)nc(N4CCOCC4)c3s2)CC1 [pictilisib]
Summary of the method: as §1

alvocidib = compound: CN1CC[C@H](c2c(O)cc(O)c3c(=O)cc(-c4ccccc4Cl)oc23)[C@H](O)C1 [alvocidib]
Summary of the method: as §1

zotarolimus = compound: CO[C@H]1C[C@@H]2CC[C@@H](C)[C@@](O)(O2)C(=O)C(=O)N2CCCC[C@H]2C(=O)O[C@H]([C@H](C)C[C@@H]2CC[C@H](n3cnnn3)[C@H](OC)C2)CC(=O)[C@H](C)/C=C(\C)[C@@H](O)[C@@H](OC)C(=O)[C@H](C)C[C@H](C)/C=C/C=C/C=C/1C [zotarolimus]
Summary of the method: as §1

defactinib = compound: CNC(=O)c1ccc(Nc2ncc(C(F)(F)F)c(NCc3nccnc3N(C)S(C)(=O)=O)n2)cc1 [defactinib]
Summary of the method: as §1

[6] = compound: COC(=O)[C@H](CCSC)NC(=O)C1=C(C=C(C=C1)NC[C@H](CS)N)C2=CC=CC=C2
Summary of the method: as §1

Measured: log2 fold change

MED12 isoform 2 (UniProt Q93074)
inactive: saracatinib 0.072 | sotrastaurin -0.09 | Tubastatin A 0.32 | [1] 0.303 | rucaparib 0.137 | [2] 0.102 | encorafenib 0.145 | [3] 0.093 | filanesib 0.256 | idasanutlin 0.103 | alisertib 0.214 | [4] -0.09 | gefitinib 0.024 | [5] 0.007 | lapatinib 0.028 | pictilisib -0.113

MELK (UniProt Q14680)
UniProt Q14680, sequence (Q14680 whole entry, looked up): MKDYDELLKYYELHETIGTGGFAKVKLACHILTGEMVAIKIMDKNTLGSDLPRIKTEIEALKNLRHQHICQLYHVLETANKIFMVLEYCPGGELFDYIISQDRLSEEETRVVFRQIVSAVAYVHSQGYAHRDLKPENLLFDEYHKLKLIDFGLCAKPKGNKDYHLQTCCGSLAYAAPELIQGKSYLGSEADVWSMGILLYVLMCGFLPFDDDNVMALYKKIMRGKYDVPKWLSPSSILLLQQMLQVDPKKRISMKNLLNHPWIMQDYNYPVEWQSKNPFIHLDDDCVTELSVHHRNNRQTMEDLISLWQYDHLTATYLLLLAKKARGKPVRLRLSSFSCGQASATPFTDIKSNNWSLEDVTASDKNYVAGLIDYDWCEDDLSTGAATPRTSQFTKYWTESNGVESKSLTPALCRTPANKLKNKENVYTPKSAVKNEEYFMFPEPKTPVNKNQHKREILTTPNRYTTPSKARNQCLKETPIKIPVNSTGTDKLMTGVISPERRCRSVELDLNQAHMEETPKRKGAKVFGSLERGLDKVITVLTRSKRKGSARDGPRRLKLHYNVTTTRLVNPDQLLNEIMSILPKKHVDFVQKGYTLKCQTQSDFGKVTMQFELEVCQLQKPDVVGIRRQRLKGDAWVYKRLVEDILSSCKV
active: [4] -3.59
inactive: saracatinib -0.005 | sotrastaurin 0.166 | alvocidib 0.011 | Tubastatin A 0.074 | [1] -0.347 | rucaparib 0.125 | [2] 0.196 | encorafenib 0.06 | [3] 0.072 | filanesib -0.116 | zotarolimus -0.019 | idasanutlin 0.061 | gefitinib 0.253 | lapatinib -0.006 | pictilisib -0.079

KLHL18 (UniProt O94889)
UniProt O94889, sequence (O94889 whole entry, looked up): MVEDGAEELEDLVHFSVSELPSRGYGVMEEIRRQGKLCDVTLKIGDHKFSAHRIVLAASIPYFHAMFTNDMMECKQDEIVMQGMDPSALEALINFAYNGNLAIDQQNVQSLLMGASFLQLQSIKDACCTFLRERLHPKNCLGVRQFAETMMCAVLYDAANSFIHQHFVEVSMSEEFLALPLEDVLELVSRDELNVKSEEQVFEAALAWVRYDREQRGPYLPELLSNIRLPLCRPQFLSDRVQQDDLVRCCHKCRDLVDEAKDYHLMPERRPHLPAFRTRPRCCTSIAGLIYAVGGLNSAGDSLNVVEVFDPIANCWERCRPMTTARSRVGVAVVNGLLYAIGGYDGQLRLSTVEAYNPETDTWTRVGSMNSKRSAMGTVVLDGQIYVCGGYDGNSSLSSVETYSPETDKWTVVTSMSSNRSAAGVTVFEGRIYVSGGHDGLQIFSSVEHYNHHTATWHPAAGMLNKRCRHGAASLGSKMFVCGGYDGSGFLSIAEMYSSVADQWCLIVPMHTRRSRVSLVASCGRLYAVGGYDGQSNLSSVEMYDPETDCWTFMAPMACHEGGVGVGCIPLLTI
inactive: saracatinib -0.033 | sotrastaurin -0.042 | alvocidib -0.084 | Tubastatin A 0.144 | [1] -0.077 | defactinib -0.04 | rucaparib -0.042 | [2] 0.007 | encorafenib 0.019 | [6] -0.05 | filanesib 0 | zotarolimus 0.022 | idasanutlin -0.048 | alisertib -0.068 | [4] -0.048 | gefitinib 0.057 | [5] 0.038 | lapatinib 0.071 | pictilisib 0.09

MED22 (UniProt Q15528)
inactive: saracatinib -0.089 | sotrastaurin -0.007 | alvocidib -0.055 | Tubastatin A 0.332 | [1] -0.051 | defactinib -0.043 | rucaparib 0.021 | [2] 0.044 | encorafenib 0.12 | [6] 0.097 | [3] -0.03 | filanesib -0.008 | zotarolimus 0.047 | idasanutlin -0.023 | alisertib 0.019 | gefitinib 0.017 | [5] -0.171

MAP3K20 (UniProt Q9NYL2)
inactive: saracatinib -0.106 | sotrastaurin 0.055 | alvocidib 0.065 | Tubastatin A 0.004 | [1] 0.054 | defactinib -0.018 | rucaparib 0.002 | [2] 0.01 | encorafenib 0.02 | [6] -0.034 | [3] 0.04 | filanesib 0.075 | zotarolimus 0.033 | idasanutlin 0.064 | [4] 0.048 | gefitinib -0.042 | [5] -0.059 | lapatinib 0 | pictilisib -0.02

LUZP1 (UniProt Q86V48)
active: filanesib 0.552
inactive: saracatinib 0.075 | sotrastaurin -0.088 | alvocidib 0.229 | Tubastatin A 0.13 | [1] -0.022 | defactinib -0.498 | [2] 0.002 | [6] -0.209 | [3] -0.08 | zotarolimus -0.059 | idasanutlin 0.03 | alisertib -0.081 | [4] -0.036 | gefitinib 0.051 | [5] -0.117 | lapatinib 0.041 | pictilisib 0.07

LEPROT (UniProt O15243)
inactive: saracatinib -0.261 | alvocidib 0.071 | Tubastatin A -0.133 | [1] 0.087 | rucaparib 0.028 | [2] -0.25 | encorafenib -0.077 | zotarolimus -0.056 | idasanutlin 0.31 | alisertib -0.027 | [5] 0.041 | pictilisib -0.212

MED29 (UniProt Q9NX70)
UniProt Q9NX70, sequence (Q9NX70 whole entry, looked up): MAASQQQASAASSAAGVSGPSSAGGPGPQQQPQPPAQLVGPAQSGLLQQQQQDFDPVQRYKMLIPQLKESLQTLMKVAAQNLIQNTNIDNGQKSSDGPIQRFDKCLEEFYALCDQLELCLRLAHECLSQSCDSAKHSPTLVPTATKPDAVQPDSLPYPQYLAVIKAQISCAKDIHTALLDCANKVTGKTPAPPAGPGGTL
active: [4] -0.77
inactive: saracatinib -0.033 | [1] 0.004 | [2] 0.001 | idasanutlin 0.1 | alisertib -0.571 | gefitinib 0.058 | [5] 0.115 | lapatinib -0.028

MAP4K4 isoform 3 (UniProt O95819)
inactive: saracatinib -0.054 | Tubastatin A -0.002 | [1] -0.051 | defactinib -0.067 | rucaparib -0.004 | [2] -0.037 | encorafenib 0.026 | [6] 0.018 | [3] -0.021 | filanesib 0.032 | zotarolimus 0.021 | idasanutlin 0.093 | [4] -0.05 | gefitinib 0.01 | [5] 0.02 | lapatinib -0.021 | pictilisib -0.153

KMT5A (UniProt Q9NQR1)
active: filanesib 0.976
inactive: sotrastaurin -0.18 | pictilisib 0.368

ITPRID2 (UniProt P28290)
inactive: [1] -0.299 | defactinib -0.158 | rucaparib -0.019 | encorafenib -0.087 | [6] 0.059 | [3] 0 | [4] 0.141 | lapatinib -0.141

LDLRAP1 (UniProt Q5SW96)
inactive: [1] -0.014 | [3] 0.023

MAPK11 (UniProt Q15759)
inactive: Tubastatin A 0.208 | [1] 0.615 | [3] -0.126 | pictilisib 0.068

MBLAC1 (UniProt A4D2B0)
inactive: saracatinib 0.164 | alvocidib 0.002 | [1] 0.049 | defactinib 0.003 | rucaparib 0.023 | [2] -0.005 | encorafenib 0.035 | [6] -0.02 | [3] 0.11 | zotarolimus 0.008 | idasanutlin 0.056 | alisertib -0.161 | [4] -0.064 | [5] 0.086 | lapatinib 0.01 | pictilisib 0.043

IGFBP6 (UniProt P24592)
UniProt P24592, sequence (P24592 whole entry, looked up): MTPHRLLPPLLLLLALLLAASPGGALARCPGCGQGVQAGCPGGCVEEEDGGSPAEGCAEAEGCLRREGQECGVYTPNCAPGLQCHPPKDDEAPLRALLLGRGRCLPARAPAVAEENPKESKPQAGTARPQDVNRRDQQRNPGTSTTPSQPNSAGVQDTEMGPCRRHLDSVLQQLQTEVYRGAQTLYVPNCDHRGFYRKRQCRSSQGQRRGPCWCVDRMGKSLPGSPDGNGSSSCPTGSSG
inactive: saracatinib 0.011 | alvocidib 0.136 | defactinib 0.144 | [2] -0.094 | [6] 0.055
active: zotarolimus -1.03 | idasanutlin 0.776

LRRCC1 (UniProt Q9C099)
inactive: saracatinib 0 | Tubastatin A 0.292 | [2] 0.06 | idasanutlin -0.069

MAP4K2 (UniProt Q12851)
inactive: sotrastaurin -0.184 | alvocidib -0.076 | Tubastatin A 0.076 | rucaparib -0.003 | encorafenib 0.066 | [3] 0.02 | filanesib -0.143 | zotarolimus -0.083 | [4] 0.426 | gefitinib 0.034 | lapatinib -0.011

IKZF1 (UniProt R9R4D9)
inactive: saracatinib 0.019 | alvocidib 0.155 | Tubastatin A -0.158 | [2] -0.038 | [3] -0.167 | zotarolimus -0.192 | [4] 0.084 | lapatinib 0.037 | pictilisib 0.059

MAPRE3 isoform 2 (UniProt Q9UPY8)
inactive: alvocidib -0.075 | Tubastatin A 0.13 | [3] 0.192 | zotarolimus 0.008 | idasanutlin 0.155 | [4] -0.176 | gefitinib -0.02 | lapatinib -0.265

KIZ (UniProt Q2M2Z5)
inactive: alvocidib -0.076 | rucaparib -0.027 | encorafenib -0.038 | [3] -0.008 | zotarolimus 0.269 | idasanutlin -0.019 | [4] -0.064 | lapatinib 0.066 | pictilisib -0.215

MCOLN3 (UniProt Q8TDD5)
inactive: Tubastatin A -0.001 | [1] -0.141 | rucaparib -0.275 | encorafenib -0.026 | alisertib 0.058 | [4] 0.068 | gefitinib -0.04 | [5] -0.035 | lapatinib -0.02 | pictilisib 0.044

IPP (UniProt Q9Y573)
inactive: idasanutlin 0.051

KIF13A isoform 4 (UniProt Q9H1H9)
UniProt Q9H1H9, sequence (Q9H1H9 whole entry, looked up): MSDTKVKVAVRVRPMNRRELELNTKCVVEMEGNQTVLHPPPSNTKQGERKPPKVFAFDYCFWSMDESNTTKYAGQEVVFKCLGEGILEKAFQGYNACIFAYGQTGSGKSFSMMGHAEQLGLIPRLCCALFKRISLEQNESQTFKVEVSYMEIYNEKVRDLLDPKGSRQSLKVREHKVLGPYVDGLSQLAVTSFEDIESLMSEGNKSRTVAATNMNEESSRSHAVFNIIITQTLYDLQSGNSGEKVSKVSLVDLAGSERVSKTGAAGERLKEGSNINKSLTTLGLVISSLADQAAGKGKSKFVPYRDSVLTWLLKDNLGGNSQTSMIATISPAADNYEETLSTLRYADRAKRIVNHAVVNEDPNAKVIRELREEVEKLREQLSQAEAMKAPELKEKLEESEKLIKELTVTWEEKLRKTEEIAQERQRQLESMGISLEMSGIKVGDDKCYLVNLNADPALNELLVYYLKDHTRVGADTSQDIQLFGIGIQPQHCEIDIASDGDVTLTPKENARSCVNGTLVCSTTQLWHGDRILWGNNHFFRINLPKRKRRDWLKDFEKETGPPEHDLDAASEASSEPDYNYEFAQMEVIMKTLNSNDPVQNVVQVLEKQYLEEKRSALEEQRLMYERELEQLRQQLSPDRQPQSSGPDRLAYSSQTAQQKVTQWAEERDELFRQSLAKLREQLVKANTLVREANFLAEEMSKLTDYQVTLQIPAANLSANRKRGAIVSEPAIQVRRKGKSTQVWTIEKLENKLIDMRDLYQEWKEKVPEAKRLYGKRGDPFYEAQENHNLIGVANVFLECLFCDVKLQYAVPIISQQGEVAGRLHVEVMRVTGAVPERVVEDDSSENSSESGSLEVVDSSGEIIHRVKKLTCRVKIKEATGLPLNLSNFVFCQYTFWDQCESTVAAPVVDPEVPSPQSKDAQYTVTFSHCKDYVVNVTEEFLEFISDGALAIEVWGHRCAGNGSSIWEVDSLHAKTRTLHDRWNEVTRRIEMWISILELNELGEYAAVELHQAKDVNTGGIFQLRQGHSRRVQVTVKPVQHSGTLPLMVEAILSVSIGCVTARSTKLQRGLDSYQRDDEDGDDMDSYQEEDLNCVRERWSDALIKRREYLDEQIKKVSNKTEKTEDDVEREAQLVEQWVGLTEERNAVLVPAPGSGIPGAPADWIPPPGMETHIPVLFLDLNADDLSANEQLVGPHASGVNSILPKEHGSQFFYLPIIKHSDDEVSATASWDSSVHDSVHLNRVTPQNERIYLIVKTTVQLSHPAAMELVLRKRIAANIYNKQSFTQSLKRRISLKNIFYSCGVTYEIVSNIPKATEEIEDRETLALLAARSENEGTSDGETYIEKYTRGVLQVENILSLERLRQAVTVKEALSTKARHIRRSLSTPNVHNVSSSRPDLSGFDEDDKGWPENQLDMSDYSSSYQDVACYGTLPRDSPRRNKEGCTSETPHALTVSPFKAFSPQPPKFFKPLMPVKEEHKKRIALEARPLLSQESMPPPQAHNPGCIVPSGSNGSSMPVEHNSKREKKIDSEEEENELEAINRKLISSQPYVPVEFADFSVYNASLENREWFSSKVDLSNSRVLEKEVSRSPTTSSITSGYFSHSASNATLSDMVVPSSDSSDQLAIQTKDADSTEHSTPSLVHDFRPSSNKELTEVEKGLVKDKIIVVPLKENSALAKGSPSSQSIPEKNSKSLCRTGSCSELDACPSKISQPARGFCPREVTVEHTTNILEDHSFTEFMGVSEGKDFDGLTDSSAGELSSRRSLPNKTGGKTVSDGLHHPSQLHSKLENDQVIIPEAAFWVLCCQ
inactive: sotrastaurin -0.027 | alvocidib -0.091 | filanesib -0.684 | zotarolimus 0.03 | idasanutlin -0.081

LSR (UniProt M0QZL9)
inactive: sotrastaurin 0.042 | defactinib 0.065 | [6] -0.249 | filanesib 0.168

MAP4K4 isoform 6 (UniProt O95819)
inactive: saracatinib -0.108 | Tubastatin A -0.016 | defactinib -0.012 | rucaparib 0.067 | [2] -0.186 | encorafenib 0.049 | [6] -0.036 | filanesib -0.018 | zotarolimus -0.162 | gefitinib -0.028 | [5] -0.179

LAPTM4B (UniProt Q86VI4)
UniProt Q86VI4, sequence (Q86VI4 whole entry, looked up): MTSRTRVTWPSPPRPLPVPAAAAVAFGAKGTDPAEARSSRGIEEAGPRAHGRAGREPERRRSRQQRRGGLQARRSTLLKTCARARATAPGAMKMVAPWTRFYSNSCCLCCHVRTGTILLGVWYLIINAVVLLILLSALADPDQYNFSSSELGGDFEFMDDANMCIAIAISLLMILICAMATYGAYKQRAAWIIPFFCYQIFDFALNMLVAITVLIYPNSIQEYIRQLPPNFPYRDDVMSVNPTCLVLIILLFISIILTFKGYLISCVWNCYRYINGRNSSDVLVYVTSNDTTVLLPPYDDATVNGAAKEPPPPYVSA
inactive: sotrastaurin -0.194 | [1] 0.007 | rucaparib 0 | encorafenib 0.009 | filanesib 0.186 | alisertib -0.027 | [5] 0.007 | pictilisib 0.017

LIN52 (UniProt Q52LA3)
active: alisertib -0.924
inactive: saracatinib 0.038 | [2] -0.059 | [5] 0

LOX (UniProt P28300)
UniProt P28300, sequence (P28300 whole entry, looked up): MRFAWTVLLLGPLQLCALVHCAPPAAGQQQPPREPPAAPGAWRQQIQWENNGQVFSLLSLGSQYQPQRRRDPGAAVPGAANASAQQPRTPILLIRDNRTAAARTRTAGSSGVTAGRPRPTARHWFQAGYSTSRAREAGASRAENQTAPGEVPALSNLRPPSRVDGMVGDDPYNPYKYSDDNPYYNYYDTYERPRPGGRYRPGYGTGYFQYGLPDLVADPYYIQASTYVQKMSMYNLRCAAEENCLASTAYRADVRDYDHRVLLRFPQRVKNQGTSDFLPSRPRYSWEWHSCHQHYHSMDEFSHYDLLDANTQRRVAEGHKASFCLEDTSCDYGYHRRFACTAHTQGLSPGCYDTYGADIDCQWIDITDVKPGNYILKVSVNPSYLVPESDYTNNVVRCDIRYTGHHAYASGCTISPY
inactive: [1] -0.303 | alisertib -0.111 | gefitinib -0.391 | [5] 0.146

MAP2K5 (UniProt Q13163)
inactive: saracatinib 0.445 | alvocidib -0.008 | [2] 0.004 | [3] 0.206 | zotarolimus 0.003 | idasanutlin -0.117

MAPK7 (UniProt Q13164)
UniProt Q13164, sequence (Q13164 whole entry, looked up): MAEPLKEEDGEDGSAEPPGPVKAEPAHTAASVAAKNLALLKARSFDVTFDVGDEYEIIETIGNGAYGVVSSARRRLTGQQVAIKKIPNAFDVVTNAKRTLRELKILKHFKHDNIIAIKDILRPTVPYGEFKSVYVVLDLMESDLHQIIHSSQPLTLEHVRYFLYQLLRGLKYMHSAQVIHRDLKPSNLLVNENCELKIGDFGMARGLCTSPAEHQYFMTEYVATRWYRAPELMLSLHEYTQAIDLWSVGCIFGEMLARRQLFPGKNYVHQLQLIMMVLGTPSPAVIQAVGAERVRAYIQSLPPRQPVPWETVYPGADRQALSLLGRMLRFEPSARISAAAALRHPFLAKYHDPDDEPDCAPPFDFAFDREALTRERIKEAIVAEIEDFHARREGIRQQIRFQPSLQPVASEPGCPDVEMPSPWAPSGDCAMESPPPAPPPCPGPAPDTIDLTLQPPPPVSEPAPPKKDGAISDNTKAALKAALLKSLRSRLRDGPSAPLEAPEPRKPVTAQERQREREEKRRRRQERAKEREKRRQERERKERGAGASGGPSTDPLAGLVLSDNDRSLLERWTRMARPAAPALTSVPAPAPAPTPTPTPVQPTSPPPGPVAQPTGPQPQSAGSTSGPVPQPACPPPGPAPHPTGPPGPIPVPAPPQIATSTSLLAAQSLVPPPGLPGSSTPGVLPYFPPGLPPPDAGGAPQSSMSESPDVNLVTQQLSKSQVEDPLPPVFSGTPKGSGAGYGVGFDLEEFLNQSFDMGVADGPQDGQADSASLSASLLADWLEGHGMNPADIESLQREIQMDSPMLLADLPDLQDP
inactive: [3] -0.066 | idasanutlin 0.003 | pictilisib 0.108

KIF21A (UniProt H0YI78)
inactive: [1] -0.012

MFSD1 isoform 6 (UniProt Q9H3U5)
inactive: sotrastaurin -0.041 | alvocidib 0.022 | Tubastatin A -0.039 | [1] 0.066 | defactinib 0.046 | rucaparib -0.014 | encorafenib -0.028 | [6] -0.004 | filanesib -0.123 | zotarolimus -0.108 | idasanutlin -0.01 | alisertib -0.035 | [4] 0.019 | gefitinib -0.021 | [5] 0.181 | lapatinib -0.026 | pictilisib 0.055
